High-throughput results: PubChem BioAssay, National Center for Advancing Translational Sciences (NCATS)
Only a selection was taken, and hits are over-represented in it overall.
p53ts 32C kill – p53ts cell cytotoxicity, permissive temperature | Potency, µM (doses to about 46.1 µM), without a hit: at the highest dose activity change, negative = cytotoxicity, actives largely listed as cytotoxic | hit rate 0.93% among 130,000 | H1299-p53A138V at 32C, ATP luminescence viability, 24 h | AID 924;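 also: potency is read from the fitted curve at half-maximal effect; 0% = DMSO and -100% = full killing by reference compound; nearly all actives have a fitted effect of over 55% in size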
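H1299-p53 A138V cells (temperature-sensitive p53) exposed 24 h to up to 46 uM compound at 32C, where p53 is wild-type in conformation. Viability read as ATP luminescence and normalised to DMSO and 100 uM tamoxifen. AC50 fitted with the Hill equation.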
p53ts 39C kill – p53ts cell cytotoxicity, nonpermissive temperature; hit rate 1.5% among 130,000; Potency, µM (series often up to 46.1 µM), for the others: at the highest dose activity change, negative = cell killing, actives largely listed as cytotoxic; H1299-p53A138V viability at 39C, ATP luminescence, 24 h; also: potency is read from the fitted curve at half-maximal effect; % is scaled to controls: 0 for no effect and ±100 for the full control effect; nearly all actives have a fitted effect of over 55% in size
Luciferase inh – firefly luciferase inhibition; P08659; purified firefly luciferase, luminescence, 8 min; Potency, µM (doses to about 57.1 µM), inactives show at the highest dose activity change, negative = inhibition, actives largely listed as inhibitors; hit rate 2.2% among 72,000; AID 411; also: potency is read from the fitted curve at half-maximal effect; % is scaled to controls: 0 for no effect and ±100 for the full control effect; nearly all actives have a fitted effect of over 40% in size
Target sequence (P08659 whole entry, looked up): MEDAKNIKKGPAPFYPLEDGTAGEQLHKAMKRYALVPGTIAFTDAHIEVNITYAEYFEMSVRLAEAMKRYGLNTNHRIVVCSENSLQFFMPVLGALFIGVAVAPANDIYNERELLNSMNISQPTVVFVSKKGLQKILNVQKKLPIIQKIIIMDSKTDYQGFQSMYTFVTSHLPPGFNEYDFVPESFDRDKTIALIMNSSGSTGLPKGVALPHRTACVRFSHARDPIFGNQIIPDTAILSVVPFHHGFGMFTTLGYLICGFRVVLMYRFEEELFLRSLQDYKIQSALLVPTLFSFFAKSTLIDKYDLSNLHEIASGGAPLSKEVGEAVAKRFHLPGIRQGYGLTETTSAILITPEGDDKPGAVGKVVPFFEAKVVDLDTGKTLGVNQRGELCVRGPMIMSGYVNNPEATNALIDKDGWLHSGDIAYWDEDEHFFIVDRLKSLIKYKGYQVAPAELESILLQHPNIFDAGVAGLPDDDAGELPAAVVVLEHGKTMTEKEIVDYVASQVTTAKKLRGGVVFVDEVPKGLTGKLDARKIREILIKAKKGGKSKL
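Titration-based qHTS; buffer 50 mM imidazole pH 7.2, 50 mM KCl, 7 mM MgCl2, 10 uM ATP, 0.01% Tween 20, 0.05% BSA; luciferase/luciferin detector mix added after compound; 8 min, ambient; luminescence.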
IMPase inh – cell-permeable inhibitors of inositol monophosphatase (IMPase); P97697; CHO-M1 cells, IP1 accumulation, HTRF TR-FRET ratio; inhibition (IP1 accumulation), % at 46.1 µM; 120,000 tested, under 10 active; active = well fitted curve in the direction sought with a large enough effect in the signal ratio, not every such curve was filed as active; inconclusive = small, poorly fitted or top-dose-only effect, or a change in a side signal; inactive = no such curve, though single readings can be large or run the other way; the % refers to the signal ratio;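 also: cells stimulated with carbachol in lithium chloride buffer; plate controls were DMSO basal wells for no effect and reference inhibitor wells for full effect; higher means more IMPase inhibition seen as more IP1 and lower FRET ratio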
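Elevated IP1 in lysates lowers TR-FRET signal (665/620 ratio and 620 channel reported). Cells were CHO-M1, given carbachol (50 uM as added) plus 50mM LiCl, pH 7.4, 30 min, 37C; compounds titrated up to 46 uM; AC50 by Hill equation.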
IkB sig inh – IkB pathway inhibition in ABC-DLBCL cells; ABC-DLBCL IkBa-CBG/CBR dual luciferase ratio, 4 h; response scale: scaled: untreated 0%, proteasome inhibitor 100%; Potency, µM (highest dose often 57.1 µM), for the others: at the highest dose IkBa stabilization activation; hit rate 0.04% among 110,000; AID 445; active = well fitted curve in the direction sought with a large enough effect in the signal ratio, not every such curve was filed as active; inconclusive = small, poorly fitted or top-dose-only effect, or a change in a side signal; the % refers to the signal ratio;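 also: potency is read from the fitted curve at half-maximal effect; the direction sought is a rising ratio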
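Luminescence ratio of IκBα-fused green versus native red beetle luciferase in OCI-Ly3 cells, 4 h post-doxycycline with compound; red signal alone, scaled from basal (0%) to zero light (-100%), flagged nonspecific or cytotoxic effects.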
Hsp90 Hop PPI – changes Hsp90-Hop TPR2A binding signal, up or down; AID 595; AlphaScreen TPR2A-His6 binding biotin-Hsp90 C-terminal peptide; Potency, µM (highest dose often 57 µM), without a hit: at the top dose activity change, negative = inhibition; hit rate 0.44% among 71,000; active = well fitted curve in either direction with a large enough effect; inconclusive = small, poorly fitted or top-dose-only effect, or another doubt; also: potency is read from the fitted curve at half-maximal effect; % is scaled to controls: 0 for no effect and ±100 for the full control effect
* hit, by the source's call; u = inconclusive; x = not tested or not shown; [ ] = dose if it differs, or a comment. Unless noted, calls follow the shape of the dose curve; as a rule, active = well fitted curve in the direction sought with a large enough effect; inconclusive = small, poorly fitted or top-dose-only effect, or another doubt; inactive = no such curve, though single readings can be large; an effect the other way counts as inactive or inconclusive.

SMILES	p53ts 32C kill	p53ts 39C kill	Luciferase inh	IMPase inh	IkB sig inh	Hsp90 Hop PPI
CC(=O)OC[C@@H]1O[C@@H](O/N=C2/C[C@@H](O)[C@@H](O)[C@@H]3[C@@H]4C(=O)N(C(C)(C)C)C(=O)[C@H]4CC[C@H]23)[C@H](OC(C)=O)[C@H](OC(C)=O)[C@@H]1OC(C)=O	-2.3%[9.22 µM]	-1.8%[9.22 µM]	3.0%[11.4 µM]	x	x	x
O=c1c(O)c(-c2ccc(O)c(O)c2)oc2c(OC[C@H]3O[C@@H](O)[C@@H](O)[C@H](O)[C@@H]3O)c(O)cc(O)c12	x	x	-1.6%[11.4 µM]	x	-0.3%[11.4 µM]	-11.0%
Cc1cccc(C(=O)Nc2nc3c(s2)CCCC3)c1	10µM*	12.6µM*	x	x	u	x
CCN1CCN(CCCNC(=O)c2cc3c(s2)-c2c(C)cccc2OC3)CC1	u	25.1µM*	x	x	u	x
CC(C)C(NC(=O)C1CCCCC1)C(=O)Nc1ccc2c(c1)OCCO2 (stereo not given)	u	u	12.6µM*	7.9	-1.4%	-5.8%
S=C1N[C@H](c2ccccc2)N[C@H](c2ccccc2)S1	6.1%[9.22 µM]	7.2%[9.22 µM]	0.7%[11.4 µM]	x	0.8%[11.4 µM]	-4.7%[11 µM]
c1ccc(-c2ccc(N3CC4(CCNCC4)C3)cc2)cc1	20µM*	15.8µM*	-7.2%[11.4 µM]	x	30.0%[11.4 µM]	u
CCc1nnc(NC(=O)Nc2ccccc2OC)s1	13.2%	-6.3%	-2.8%	0.8	1.4%	1.4%
CCC(=O)Nc1ccc2c(c1)OCCO2	x	x	x	0.4	x	x
Cc1cc(C(=O)Nc2cccc(C(=O)O)c2)c(C)o1	x	x	x	-2.9	x	x
Cc1ccccc1NC(=O)CSc1nc2nccnc2c(=O)n1CCc1c[nH]c2ccccc12	-3.2%	u	x	x	0.6%	x
CCS(=O)(=O)c1ncc(Cl)c(C(=O)N(Cc2ccccc2)Cc2ccco2)n1	17.8µM*	3.98µM*	x	x	u	x
O=S(=O)(c1ccccc1)N1CN2CN(C1)CN(S(=O)(=O)c1ccccc1)C2	7.5%[9.22 µM]	16.1%[9.22 µM]	2.9%[11.4 µM]	x	-0.9%[11.4 µM]	-1.5%[11 µM]
C=Cc1ccc(Cn2c(C(=O)O)c(CNCc3cc(OC)ccc3OC)c3ccc(C)cc32)cc1	u	12.6µM*	x	x	u	x
c1ccc(-c2ccc(N3CCCC4(CCNCC4)C3)cc2)cc1	20µM*	12.6µM*	-4.8%[11.4 µM]	x	5.0%[11.4 µM]	u
Cc1cccc(N2CCN(c3ncnc4onc(-c5ccc(F)cc5)c34)CC2C)c1 (stereo not given)	-1.6%	-10.1%	x	x	u	x
CC(=O)Oc1cccc(/C=c2\sc3nc(-c4ccco4)nn3c2=O)c1	18.0%	8.7%	-2.7%	4.5	0.3%	-3.6%
CCOc1ccc2nc(NC(=O)c3ccoc3C)sc2c1	u	u	1.58µM*	4.0	u	-14.3%[11 µM]
CS(=O)(=O)c1ccc2nc(NC(=O)c3ccco3)sc2c1	12.6µM*	12.6µM*	3.98µM*	-3.2	u	2.3%
O=C(CSc1c2c(nc3cc(Cl)ccc13)CCCC2)N1CCN(c2ccccc2)CC1	u	25.1µM*	x	x	u	x
COc1ccc(C(=O)Nc2nc3c(s2)CCCC3)cc1Cl	-6.2%	-28.8%	x	x	0.9%	x
CC(C)c1cc(C(=O)Nc2cc(Cl)ccc2O)no1	-29.4%	u	15.8µM*	u	u	1.0%
CC(C)c1ccc(Nc2ncnc3c2c(-c2ccccc2)cn3-c2ccccc2)cc1	5.1%	-26.5%	x	x	u	x
N=C1Sc2ccccc2C2=NCCCN12	-9.0%	u	3.16µM*	13.1	u	-10.6%
O=C(CSc1nc2c([nH]c3ccccc32)c(=O)n1-c1ccc(Cl)cc1)NC1CCCCC1	3.8%	10µM*	x	x	u	x
CN(c1cccc(NC(=O)COc2ccccc2)c1)S(C)(=O)=O	u	u	u	-4.5	3.9%	0.7%
CCOc1ccccc1NC(=O)CN1C(=O)CC(c2ccco2)Sc2ccccc21 (stereo not given)	0.2%	u	x	x	u	x
CC(=O)O[C@@H]1CC[C@]2(C)[C@H]3CC[C@]4(C)[C@H](C[C@H]5CCCC[C@@]54C(C)=O)[C@@H]3CC(=O)[C@@]2(O)C1	x	x	1.7%[11.4 µM]	x	0.7%[11.4 µM]	-10.7%
O=C1NCCCC2c3c(cc(Br)c(O)c3Br)OC12N1CCOCC1 (stereo not given)	9.0%	9.5%	2.2%	21.1	-0.5%	-6.5%
